# Only some compounds are listed: those with a hit (about 21% of all), similar ones and a draw of the others.
# ClpP mod: qHTS Assay for Activators of ClpP. Potency, µM (highest dose often 57.5 µM). ATP-dependent Clp protease proteolytic subunit (Bacillus subtilis (strain 168)), P80244. AID 651965, 2013. purified B. subtilis ClpP, FRET peptide cleavage, 20 min. 340,000 tested, 1.9% active; active = well fitted falling curve with a large enough effect; inconclusive = small, poorly fitted or top-dose-only effect; inactive = no such curve, though single readings can be large or run the other way; also: the source files actives as falling curves though it sought activators and does not explain the sign; nearly all actives have a fitted effect of over 65% in size
# Target sequence (P80244 whole entry, looked up): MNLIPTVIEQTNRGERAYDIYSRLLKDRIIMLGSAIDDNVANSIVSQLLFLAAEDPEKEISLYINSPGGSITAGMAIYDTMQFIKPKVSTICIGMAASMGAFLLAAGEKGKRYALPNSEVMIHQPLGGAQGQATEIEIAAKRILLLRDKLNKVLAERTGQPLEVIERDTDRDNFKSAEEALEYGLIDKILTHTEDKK
#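 FRET quenching reversal measured ClpP activation: 10 microg/mL B. subtilis ClpP at pH 8 with the FRET-FV decapeptide, read at 430 nm after 320 nm excitation. The 20-min minus 0-min signal was scaled between DMSO/no-enzyme wells and ADEP (5.8 microM final).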
# DRD3 antagonist: antagonists of human D3 dopamine receptor | P35462 | D3R cells, DiscoveRx beta-arrestin luminescence, antagonist mode; stronger effect = lower value | max response, negative = inhibition, % | 360,000 tested, 2.5% active; in the data active = max response below about -50%; inconclusive = no clear call, values can overlap the other calls
# Target sequence (P35462 whole entry, looked up): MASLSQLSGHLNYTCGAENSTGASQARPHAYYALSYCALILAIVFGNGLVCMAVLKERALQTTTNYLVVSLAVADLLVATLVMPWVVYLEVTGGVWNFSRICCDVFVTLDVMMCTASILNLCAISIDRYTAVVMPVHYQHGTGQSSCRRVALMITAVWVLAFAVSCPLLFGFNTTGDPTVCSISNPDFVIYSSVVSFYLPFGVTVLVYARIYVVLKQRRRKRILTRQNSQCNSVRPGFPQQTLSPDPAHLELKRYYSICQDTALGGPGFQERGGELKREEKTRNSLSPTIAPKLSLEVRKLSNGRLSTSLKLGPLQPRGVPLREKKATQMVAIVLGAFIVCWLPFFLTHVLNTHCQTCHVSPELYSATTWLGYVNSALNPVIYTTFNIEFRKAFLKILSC
#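 Cells expressing the human receptor were seeded at 1500 cells/well, incubated overnight at 37 degrees C in 5% CO2, then exposed to library compounds with dopamine controls for 90 minutes at 37 degrees C before luminescent detection.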
# IL1B secr inh: inflammasome signaling inhibition, IL-1 beta readout; THP-1 LPS/ATP IL-1B secretion, AlphaLISA, 16 h; stronger effect = lower value; activity change, % at 57.5 µM; 360,000 tested, 4.7% active; in the data active = activity change below about -50%; inconclusive = mostly about -30% to -49%
#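 THP-1 cells pretreated 1 hr with compounds (up to 57.5 uM final), then stimulated with LPS (250 ng/mL final) plus ATP (1.25 mM final); secreted IL-1B measured by AlphaLISA after 16 hr, decreased signal indicating inhibition.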
# DT40 TDP1 CPT: growth inhibition of DT40 Tdp1-/-;hTDP1 cells with camptothecin (screen for TDP1 inhibitors); Potency, µM (doses to about 46.2 µM), hits mostly inhibitors; chicken DT40 Tdp1-/-;hTDP1 cells + 20 nM CPT, ATP luminescence, 48 h; 420,000 tested, 12% active; also: nearly all actives have a fitted effect of over 55% in size
#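 Chicken DT40 Tdp1-/- cells complemented with human TDP1, 400 cells/well, exposed to compounds plus 20 nM camptothecin for at least 48 h at 37 C; viability read as ATP content by CellTiter-Glo luminescence.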
# TDP1 cell noCPT: qHTS for Inhibitors of human tyrosyl-DNA phosphodiesterase 1 (TDP1): qHTS in cells in absence of CPT | DT40 Tdp1-/- hTDP1 cells, no CPT, ATP luminescence, 48 h | Potency, µM (top dose mostly 46.2 µM), most hits filed as inhibitors | 420,000 tested, 15% active | AID 686978, 2013; also: nearly all actives have a fitted effect of over 55% in size
#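 Chicken DT40 Tdp1-/- cells stably complemented with human TDP1 were seeded at 400 cells/well with DMSO in place of 20 nM camptothecin. After compound pinning, cells grew at least 48 hr at 37 °C; viability read by CellTiter-Glo luminescence.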
# DRD3 agonist: activates the human D3 dopamine receptor; P35462; AID 652048; 410,000 tested, 0.58% active; max activation, %; D3R DiscoveRx beta-arrestin cells, luminescence, 90 min; in the data active = max activation above about 30%
#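 Cells at 1500/well, incubated overnight, then treated with pinned compounds (dopamine as control) for 90 min at 37 degrees C. DiscoveRx reagent added for 30 - 60 minutes at room temperature; luminescence read.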
# Hits are given with their value; 0 = inactive; ? = inconclusive; - = not tested or not shown. Unless noted, calls follow the shape of the dose curve; as a rule, active = well fitted inhibition curve with a large enough effect; inconclusive = small, poorly fitted or top-dose-only effect; inactive = flat fitted curve, though single readings scatter.
SMILES,ClpP mod,DRD3 antagonist,IL1B secr inh,DT40 TDP1 CPT,TDP1 cell noCPT,DRD3 agonist
CCc1ccc(NCCC(=O)c2ccc(Cl)cc2)cc1,0,0,0,21µM,16µM,0
Cc1ccc(-c2nnc(N3CCCCCC3)c3ccccc23)cc1,0,?,-,?,16µM,0
Cc1ccc(NC(NC(=O)c2cccs2)C(Cl)(Cl)Cl)cc1 (configuration not stated),0,0,0,?,?,0
CC(=O)N1CCCC1c1nc2ccccc2n1Cc1ccccc1Cl (configuration not stated),0,-,-,?,18µM,0
COc1cc(C#Cc2c(C=O)n(C)c3ccccc23)cc(OC)c1,?,0,0,?,23µM,50
COCC(C)NC(=O)CCS(=O)(=O)c1nc(-c2ccc(OC)cc2)cc(C(F)(F)F)n1 (configuration not stated),0,-87,-102,4.1µM,4.6µM,0
CC1(C(=O)Nc2ccccc2)CCN1C(=O)C1(c2ccccc2)CC1 (configuration not stated),0,0,0,?,0,0
CC(C)CCNC(=O)Cc1ccc(NC(=O)N2CCCCc3ccccc32)cc1,0,-,-,0,?,0
Cn1cc(CCC(=O)NC2CC(C)(C)Cc3c2cnn3-c2ccc(F)cc2)cn1 (configuration not stated),0,0,0,?,?,0
COc1ccc2cc1Oc1ccc(cc1)CC1c3c(cc(OC)c4c3Oc3cc5c(cc3O4)CCNC5C2)CCN1C (configuration not stated),0,0,0,2.91µM,1.64µM,0
CCN(Cc1ccccc1)C(c1cccc(C#N)c1)c1nnnn1C(C)(C)C (configuration not stated),0,0,0,?,23.1µM,0
COc1ccccc1NS(=O)(=O)c1ccc(O)c(C(=O)OCC(=O)N2CCc3ccccc32)c1,-,0,0,0,0,0
Cc1cc(NC(=O)CSc2nc(C3CCCCC3)nc3ccccc23)no1,0,?,0,?,?,0
O=C(Nc1ccc(OC(F)(F)F)cc1)c1ccccc1-n1cnnn1,0,0,0,0,0,0
CC(C)c1ccc(NC(=O)CN2C(=O)NC3(CCCCCCC3)C2=O)cc1,0,0,0,21µM,21µM,0
Cc1ccc(NC(=O)N2CCC(NC(=O)c3cccc(F)c3)CC2)cc1,0,0,0,0,0,0
CCOC(=O)C1CCN(C(=O)c2ccc3c(c2)N=C(CC)c2cc(C)ccc2S3)CC1,0,-,-,15µM,?,0
COc1cccc(C(NC(C)=O)c2nc(-c3cccc(C(F)(F)F)c3)cs2)c1 (configuration not stated),0,0,0,?,?,0
Cn1c(=O)cc(OCC(=O)NCCCN2CCN(c3cccc(Cl)c3)CC2)c2ccccc21,0,0,0,?,16µM,0
O=C(NCC(=O)N1CCOCC1)c1ccccc1,-,0,0,0,0,0
COc1ccc(NC(=O)COc2ccc(C(=O)NCc3cccnc3)cc2OC)cc1,0,0,0,?,?,0
COC(=O)c1ccccc1NC(=O)CSc1nnc2cc(C)c3cc(C)cc(C)c3n12,0,-,-,?,?,0
O=C(CCNS(=O)(=O)c1ccc2c(c1)CCN2C(=O)C1CC1)Nc1ccc(Cl)cc1,0,-,-,10.3µM,11.6µM,0
O=C(Cn1ncc2c([nH]c3ccccc32)c1=O)Nc1cc(F)ccc1F,0,-,-,0,0,0
CCc1ccc(CN(Cc2cn[nH]c2-c2ccc(OC)cc2)C(=O)Nc2cc(Cl)ccc2OC)cc1,0,-,-,16.4µM,23.1µM,0
SMILES,ClpP mod,DRD3 antagonist,IL1B secr inh,DT40 TDP1 CPT,TDP1 cell noCPT,DRD3 agonist
Cn1c2ccccc2c(=O)c2c(=O)n(C3CCCCCC3)c(C3CCCCC3)nc21,0,0,0,15µM,13µM,0
CC(C)(C)n1nnnc1C(c1cc2ccccc2o1)N1CCOCC1 (configuration not stated),0,0,0,0,0,0
O=C(Nc1ncc2c(n1)CC(c1ccccc1)CC2=O)c1ccco1 (configuration not stated),0,0,0,0,0,0
Cc1ccc(OCCNC(=O)c2ccccc2O)cc1,0,0,0,?,?,0
COc1cc(CN2CCCC(N3CCN(c4ccccc4C)CC3)C2)ccc1O (configuration not stated),0,?,0,13µM,?,0
COc1ccc(CN(Cc2ccccc2)C(=O)c2ccco2)cc1COc1ccc(NC(C)=O)cc1,0,-,-,?,?,-
C=CCn1c(SCC(=O)Nc2cc(C)on2)nc2ccccc21,0,0,0,0,0,0
CSc1nc(N)nc2c1ncn2CC(=O)NCc1ccc2c(c1)OCO2,0,0,0,16.4µM,8.2µM,0
Cc1ccc(NC(=O)C2CCCN(S(=O)(=O)c3ccc4c(c3)oc(=O)n4C)C2)cc1Cl (configuration not stated),0,-,-,?,?,0
COc1ccc(CCn2c(=N)c(C(=O)NCC3CCCO3)cc3c(=O)n4ccccc4nc32)cc1OC (configuration not stated),0,0,?,7.3µM,2.9µM,0
CCCSc1ccc(C(=O)Nc2ccc(Cl)cc2)cn1,-,0,0,0,0,0
C[C@@H](CCCCC(=O)Nc1ccc(C(F)(F)F)cc1)NCCc1cnc[nH]1,-,-,-,0,0,-
CCc1ccc(CNC(=O)c2nn(-c3ccc(C)c(C)c3)nc2CO)cc1,3.5µM,-,-,0,0,0
C=CCN(Cc1nc(-c2ccccc2)no1)C(=O)c1ccoc1C,0,0,0,29µM,?,0
Cc1nc2nc(NC(=O)c3ccc(F)cc3)[nH]n2c(=O)c1Cc1ccccc1,0,-,-,0,0,0
COc1ccc(/C=C2/CC/C(=C\c3ccc(OC)c(OC)c3OC)C2=O)c(OC)c1OC,0,0,0,?,8.2µM,0
O=[N+]([O-])c1ccc2n[nH]nc2c1,0,-70,0,0,0,0
CC(=O)Nc1sc(N/N=C/c2ccccc2)nc1-c1ccc(C)cc1,0,0,-90.2,?,?,0
COC(C/C=C\[C@H](O)COCc1ccccc1)OC,0,0,0,0,0,0
CN1CCCC2(CCN(C(=O)c3cccc(F)c3)CC2)C1,-,-,-,0,0,-
O=C1NC[C@H](c2ccccc2)OC(=O)[C@H](Cc2ccc(F)cc2)CC/C=C/C[C@@H]1CC(=O)N(CCO)Cc1ccccc1,0,0,0,9.2µM,10µM,0
COc1ccc(OC(=O)c2nc(SCc3ccc(F)cc3)ncc2Cl)cc1,0,-,-,0,0,0

# High-throughput results from PubChem.
